Pf Dd2 inh: blocks in vitro growth of P. falciparum Dd2; P. falciparum Dd2 growth, SYBR Green, 72 h; 4.3% of 120,000 active; AID 1347417; Potency, µM (series often up to 28.9 µM), for inactives: at the top dose activity, negative = inhibition, usual class: inhibitors; active means well fitted inhibition curve with a large enough effect;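 further: plate controls were DMSO vehicle for no effect and reference drug for full effect; nearly all actives have a fitted effect of over 65% in size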
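Readout: SYBR Green fluorescence, 485 nm excitation, 535 nm emission, after ~16 h lysis at 37C. Before that, Dd2-infected red cells (2.5% hematocrit) grew 72 h with compound, 29 uM top final concentration.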
* marks the source's active call; other numbers are inactive results; i = inactive; [ ] = remark or other dose. This is one part of a sample in which hits are shown more often than they occur. Potency means the concentration at half of the fitted maximal effect.

SMILES	Pf Dd2 inh
Cc1cccc(-c2nc3c4ccccc4nc(NCc4ccc(Cl)cc4)n3n2)c1	-16%
O=C(c1ccc2c(c1)OCCO2)N(Cc1cccnc1)c1nc2ccc(Cl)cc2s1	i
COCC1CN(C)CC12CCN(Cc1ccncc1)CC2 (centres undefined)	13%
CCOc1ccccc1NC(=O)CN1C(=O)C(=O)c2ccccc21	158%[5.79 µM]
O=C(CC1N=C2c3ccccc3N=C(SCC(=O)Nc3cccc(C(F)(F)F)c3)N2C1=O)NCc1cccs1 (centres undefined)	13µM*
Cc1nn(CC(=O)N2CCN(c3ccc(F)cc3)CC2)c(=O)c2nc(C(C)C)sc12	i
COC(=O)[C@@H]1Cc2c([nH]c3ccccc23)[C@H]2C[C@@H](NCc3cccs3)C[C@@H](c3ccccc3F)N21	-28%
COc1ccc(CCN2C(=O)N(c3ccc(F)cc3)C(=O)C2CC(=O)Nc2ccccc2)cc1OC (centres undefined)	i
O=C(C1CCCC1)N1CCC(N2C(=O)C(OCC3CC3)C23CCCCC3)CC1 (centres undefined)	i
Cc1ccc(-n2ncc(C(=O)NCc3ccco3)c2C2CCN(C(=O)OC(C)(C)C)CC2)cc1C	11µM*
CNC(=O)[C@H]1C[C@H](Oc2ccccc2)CN1C(=O)c1ccc2ccccc2n1	-22%
CCCNC(=O)C1COC2(CCN(C(=O)c3cccc(OC)c3)CC2)N1C(=O)c1ccccc1 (centres undefined)	-12%
O=C(c1ccc(Cl)cc1)N1CCC(N2CC3CCCN3C2=O)CC1 (centres undefined)	13%
Cc1cccc2c1nc1n2[C@@H](CNCc2ccc(S(C)(=O)=O)cc2)COC1	i
Cn1c(CCC(=O)NCc2ccon2)nc2cc(S(=O)(=O)N3CCCC3)ccc21	4%
OC[C@H]1CCN(c2nnnn2-c2ccc(Oc3ccccc3)cc2)C[C@H]1O	0%
Cc1ncc(CN2CCC(C(=O)Nc3cccc(-c4cc5ccccc5[nH]4)c3)CC2)cn1	8.9µM*
COc1cc(OC)cc(-c2nc(C3CC(=O)N(c4ccc(Cl)cc4)C3)no2)c1 (centres undefined)	9%
COc1cccc(-c2nc3c(c(SCc4ccccc4Cl)n2)Cc2c(CO)cnc(C)c2O3)c1	2%
COc1cc(NC(=O)CSc2nc3ccccc3nc2Cc2ccc(Cl)cc2)cc(OC)c1	8%
CCN(CC)CCNC(=O)c1nn(-c2ccc(OC)c(Cl)c2)c(=O)c2c1c1ccccc1n2C	13%
CC(C)N1CCC(O)(c2csc(CN3CCOCC3)n2)CC1	16%[44.1 µM]
CCOC(=O)N1CCC(NC(=O)c2cnn(-c3cccc(Cl)c3C)c2C2CCN(C(=O)OC(C)(C)C)CC2)CC1	i
Cc1ccc(C(=O)N[C@H]2CO[C@H]3[C@@H]2OC[C@@H]3n2cc(CC3CCCCC3)nn2)cc1	i
COc1ccc(CC(=O)N2CC[C@H]3CC(=O)N(Cc4ccccc4)CC[C@H]3C2)cc1	i
SMILES	Pf Dd2 inh
CCc1ccccc1NC(=O)Nc1cc(C(=O)NCc2ccccc2OC)ccc1N1CCCC1	-5%
COc1cc(OC)c(OC)cc1CN1CCc2nc(Nc3ccc4c(c3)OCCO4)ncc2C1	10µM*
COc1ccc2nc(C[C@@H]3C[C@@H](C(C)C)[C@H](CNCc4ccccc4)C=C3C)[nH]c2c1	-15%[44.1 µM]
Cc1cc(C)cc(-n2c(SCC(=O)N3CCCC3)nc3c([nH]c4ccccc43)c2=O)c1	10%
COC(=O)c1ccc(CN2C(=O)[C@@H]3C[C@@H](O)CN3C3(CN(Cc4cccc(OC(F)(F)F)c4)C3)C2=O)cc1	-14%
COc1ccc2[nH]cc(CCNC(=O)C3CCCN(C(C)=O)C3)c2c1 (centres undefined)	-9%
COc1cc(OC)c(NC(=O)COc2ccccc2-c2nnc(-c3ccccc3)o2)cc1Cl	12%
COCCN1C[C@H]2CN(C(=O)c3ccccc3OC)CCN2C1=O	18%[44.1 µM]
Cc1ccc(CC(=O)N2CC(c3nnc(-c4ccc(C)cc4)o3)C3(CCOCC3)C2)cc1 (centres undefined)	i
CC(C)CN1C(=O)CO[C@H](c2ccc(NC(=O)c3ccc4c(c3)OCO4)cc2)[C@H]1CO	-15%[44.1 µM]
O=[S+]1([O-])NCC2(CCN(Cc3ccc(F)cc3)CC2)Nc2ccccc21	8.9µM*
Cc1coc2c(C)c3oc(=O)c(CCC(=O)NCCc4ccc(Cl)cc4)c(C)c3cc12	-3%
COc1cccc(Nc2sc(C(=O)c3ccc(F)cc3)c(N)c2C(=O)NCc2ccc(C)cc2)c1	10µM*
Cn1cc(CN2CCCC(C(=O)N3CCOCC3)C2)c(-c2ccc(C3CCCCC3)cc2)n1 (centres undefined)	-23%

Screens (PubChem BioAssay)
